Experimental data: PubChem BioAssay (NCI)
Compounds without any hit were thinned out: in the full panel of roughly 79,000, 15% have a hit. Active and inactive are the calls of the source. Cut-off read from the data, not from the text of the source: active = growth inhibition above about 70%; inactive = the rest.

Legend:
[1] = NCI Yeast Anticancer Drug Screen. Data for the rad52 strain (AID 147);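 note: 0% = growth of vehicle-treated control cultures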; conditions: S. cerevisiae rad52 mutant growth inhibition, stronger effect = higher value
Outline: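 Read-out: growth inhibition versus vehicle-treated controls. Cells were a DNA repair-deficient yeast strain treated with compounds.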

[2] = NCI Yeast Anticancer Drug Screen. Data for the wt1 strain (AID 149);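 note: 0% = growth of vehicle-treated wt1 cultures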; conditions: S. cerevisiae wt1 strain (SPY 50644) growth inhibition, stronger effect = higher value
Outline: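 Readout: yeast growth inhibition, normalised to vehicle controls, in the wt1 strain exposed to test compounds.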

[3] = NCI Yeast Anticancer Drug Screen. Data for the rad50EPP+ strain (AID 151);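 note: 0% = growth of vehicle-treated control cultures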; conditions: S. cerevisiae rad50 mutant strain, stronger effect = higher value
Outline: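 Growth inhibition read against vehicle controls in rad50EPP+ yeast, a strain altered in DNA damage repair, after compound exposure.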

[4] = NCI Yeast Anticancer Drug Screen. Data for the rad50 strain (AID 155);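 note: 0% = growth of vehicle-only cultures of the same strain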; conditions: S. cerevisiae rad50 strain growth inhibition, stronger effect = higher value
Outline: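 Compounds were tested on a yeast strain with an engineered DNA damage repair alteration; the reported value is growth inhibition normalised to vehicle treatment.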

[5] = NCI Yeast Anticancer Drug Screen. Data for the mec2-1 strain (AID 157); conditions: S. cerevisiae mec2-1 strain, stronger effect = higher value
Outline: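 Yeast mec2-1 mutant treated with compound. Readout: growth inhibition vs vehicle controls.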

[6] = NCI Yeast Anticancer Drug Screen. Data for the rad14 strain (AID 159);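 note: 0% = growth of vehicle-treated control cultures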; conditions: S. cerevisiae rad14 strain growth inhibition, stronger effect = higher value
Outline: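 Compound-treated yeast with a defined DNA-repair lesion; growth inhibition normalised to vehicle-treated cultures.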

[7] = NCI Yeast Anticancer Drug Screen. Data for the sgs1 mgt1 strain (AID 161);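 note: 0% = growth of cultures given vehicle only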; conditions: S. cerevisiae sgs1 mgt1 strain, stronger effect = higher value
Outline: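 Test agents were incubated with a DNA-repair-mutant yeast strain. Growth was then read and compared against vehicle-treated controls.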

[8] = NCI Yeast Anticancer Drug Screen. Data for the CLN2oe strain (AID 163);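 note: 0% = growth of vehicle-only control cultures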; conditions: S. cerevisiae CLN2oe strain, stronger effect = higher value
Outline: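 Read-out: yeast growth inhibition, expressed relative to vehicle-only controls. The strain bears an engineered cell-cycle alteration.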

[9] = NCI Yeast Anticancer Drug Screen. Data for the cln2 rad14 strain (AID 165);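 note: 0% = growth equal to vehicle treated cultures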; conditions: S. cerevisiae cln2 rad14 strain, stronger effect = higher value
Outline: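 cln2 rad14 yeast strain; compound exposure; growth inhibition read vs vehicle controls.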

[10] = NCI Yeast Anticancer Drug Screen. Data for the bub3 strain (AID 167); conditions: S. cerevisiae bub3 mutant strain, stronger effect = higher value
Outline: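 Growth of a checkpoint-deficient yeast mutant is measured after compound exposure. Values represent inhibition relative to vehicle.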

[11] = NCI Yeast Anticancer Drug Screen. Data for the wt2 strain (AID 169);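 note: 0% = growth of vehicle-treated yeast cultures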; conditions: S. cerevisiae wt2 strain growth inhibition, stronger effect = higher value
Outline: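 Read-out: growth inhibition versus vehicle-treated control cultures after compound exposure of the yeast strain.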

[12] = NCI Yeast Anticancer Drug Screen. Data for the mlh1 strain (AID 171);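 note: 0% = growth of vehicle-treated control cultures of the same strain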; conditions: S. cerevisiae mlh1 strain growth inhibition, stronger effect = higher value
Outline: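 Read-out: growth inhibition versus vehicle controls. Strain: engineered yeast with a defined DNA repair or cell cycle defect, compound-treated.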

[13] = NCI Yeast Anticancer Drug Screen. Data for the mlh1 rad18 strain (AID 175); conditions: S. cerevisiae mlh1 rad18 strain growth inhibition, stronger effect = higher value
Outline: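 Yeast w/ defined DNA-repair lesions; compound exposure; growth vs vehicle controls → % inhibition.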

[14] = NCI Yeast Anticancer Drug Screen. Data for the rad18 strain (AID 177); conditions: S. cerevisiae rad18 mutant growth inhibition, stronger effect = higher value
Outline: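 Readout: growth inhibition vs vehicle controls. Cells: genetically altered yeast strain, DNA repair defect.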

[15] = NCI Yeast Anticancer Drug Screen. Data for the sgs1 strain (AID 173);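 note: 0% = growth of vehicle-only control cultures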; conditions: S. cerevisiae sgs1 mutant, stronger effect = higher value
Outline: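 Read-out: yeast growth inhibition relative to vehicle controls, following compound exposure of a strain with a defined DNA repair/cell cycle alteration.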

[16] = at 5.0 µM (retest, dose inferred, filed as 0.5)
[17] = at 50.0 µM (retest, dose inferred, filed as 5.0)

Measured: growth inhibition

O/N=C/C1c2ccccc2-c2ccccc21
inactive: [1]; at 1.2 µM 0% | [1]; at 3.7 µM 6% | [1]; at 11.0 µM 20% | [1]; at 33.0 µM 58% | [2]; at 1.2 µM -4% | [2]; at 3.7 µM -4% | [2]; at 11.0 µM -7% | [2]; at 33.0 µM 20% | [2]; at 100.0 µM 49% | [3]; at 1.2 µM -1% | [3]; at 3.7 µM 7% | [3]; at 11.0 µM 9% | [3]; at 33.0 µM 28% | [3]; at 100.0 µM 51% | [4]; at 1.2 µM -1% | [4]; at 3.7 µM -6% | [4]; [16] -199% | [4]; at 11.0 µM 24% | [4]; at 33.0 µM 62% | [4]; [17] 58% | [4]; at 50.0 µM 56.2% | [5]; at 1.2 µM 3% | [5]; at 3.7 µM 1% | [5]; [16] -53% | [5]; at 11.0 µM -15% | [5]; at 33.0 µM 21% | [5]; [17] -13% | [6]; at 1.2 µM -1% | [6]; at 3.7 µM -1% | [6]; at 11.0 µM 9% | [6]; at 33.0 µM 51% | [7]; [16] -59% | [7]; [17] 30% | [7]; at 50.0 µM 50.8% | [8]; at 1.2 µM -3% | [8]; at 3.7 µM -3% | [8]; at 11.0 µM -6% | [8]; at 33.0 µM 2% | [8]; at 100.0 µM 53% | [9]; [16] -57% | [9]; [17] 8% | [10]; at 1.2 µM -6% | [10]; at 3.7 µM -2% | [10]; [16] -70% | [10]; at 11.0 µM -7% | [10]; at 33.0 µM 0% | [10]; [17] -15% | [10]; at 100.0 µM 59% | [11]; at 1.2 µM -1% | [11]; at 3.7 µM -2% | [11]; at 11.0 µM -3% | [11]; at 33.0 µM 22% | [12]; at 1.2 µM 4% | [12]; at 3.7 µM -6% | [12]; at 11.0 µM -3% | [12]; at 33.0 µM 18% | [12]; at 100.0 µM 64% | [13]; [16] -102% | [13]; [17] 39% | [14]; at 1.2 µM 2% | [14]; at 3.7 µM 11% | [14]; at 11.0 µM 44%
active: [1]; at 100.0 µM 97% | [4]; at 100.0 µM 97% | [5]; at 50.0 µM 99% | [5]; at 100.0 µM 72% | [6]; at 100.0 µM 96% | [9]; at 50.0 µM 96% | [10]; at 50.0 µM 98.8% | [11]; at 100.0 µM 70% | [13]; at 50.0 µM 97.3% | [14]; at 33.0 µM 74% | [14]; at 100.0 µM 97%

N#C/C(=C\c1ccccc1)c1ccccc1F
inactive: [1]; at 1.2 µM -1% | [1]; at 3.7 µM -3% | [1]; at 11.0 µM -2% | [1]; at 33.0 µM -1% | [1]; at 100.0 µM 3% | [2]; at 1.2 µM 1% | [2]; at 3.7 µM 1% | [2]; at 11.0 µM 2% | [2]; at 33.0 µM 1% | [2]; at 100.0 µM 1% | [3]; at 1.2 µM 2% | [3]; at 3.7 µM 2% | [3]; at 11.0 µM 9% | [3]; at 33.0 µM 16% | [3]; at 100.0 µM 21% | [4]; at 1.2 µM -4% | [4]; at 3.7 µM 3% | [4]; [16] 6% | [4]; at 11.0 µM -2% | [4]; at 33.0 µM 2% | [4]; at 50.0 µM 44.1% | [4]; at 100.0 µM 10% | [5]; at 1.2 µM 2% | [5]; at 3.7 µM 0% | [5]; [16] -11% | [5]; at 11.0 µM 4% | [5]; at 33.0 µM -4% | [5]; [17] 69% | [5]; at 50.0 µM 41.7% | [5]; at 100.0 µM -4% | [6]; at 1.2 µM -2% | [6]; at 3.7 µM -1% | [6]; at 11.0 µM 1% | [6]; at 33.0 µM 1% | [6]; at 100.0 µM 5% | [7]; [16] -8% | [7]; at 50.0 µM 45.9% | [8]; at 1.2 µM 13% | [8]; at 3.7 µM 9% | [8]; at 11.0 µM 11% | [8]; at 33.0 µM 14% | [8]; at 100.0 µM 8% | [9]; [16] -10% | [9]; [17] 17% | [9]; at 50.0 µM 6.15% | [10]; at 1.2 µM -31% | [10]; at 3.7 µM -21% | [10]; [16] -17% | [10]; at 11.0 µM -6% | [10]; at 33.0 µM -10% | [10]; at 50.0 µM 34.9% | [10]; at 100.0 µM -7% | [12]; at 1.2 µM -1% | [12]; at 3.7 µM 2% | [12]; at 11.0 µM 0% | [12]; at 33.0 µM -6% | [12]; at 100.0 µM 10% | [15]; at 1.2 µM -1% | [15]; at 3.7 µM -1% | [15]; at 11.0 µM 1% | [15]; at 33.0 µM 1% | [15]; at 100.0 µM 2% | [13]; [16] 22% | [13]; at 50.0 µM 67% | [14]; at 1.2 µM -2% | [14]; at 3.7 µM -5% | [14]; at 11.0 µM -7% | [14]; at 33.0 µM -14% | [14]; at 100.0 µM -15%
active: [4]; [17] 89% | [7]; [17] 90% | [10]; [17] 88% | [13]; [17] 96%

COc1cc(N(C)C)ccc1/C=C\c1ccnc2ccccc12
inactive: [1]; at 1.2 µM -5% | [1]; at 3.7 µM -7% | [1]; at 11.0 µM -6% | [1]; at 33.0 µM -5% | [1]; at 100.0 µM -10% | [2]; at 1.2 µM -5% | [2]; at 3.7 µM -7% | [2]; at 11.0 µM -7% | [2]; at 33.0 µM -9% | [2]; at 100.0 µM -7% | [3]; at 1.2 µM -2% | [3]; at 3.7 µM -2% | [3]; at 11.0 µM 10% | [3]; at 33.0 µM 16% | [3]; at 100.0 µM 12% | [4]; at 1.2 µM -5% | [4]; at 3.7 µM -7% | [4]; [16] -10% | [4]; at 11.0 µM -3% | [4]; at 33.0 µM -1% | [4]; [17] -10% | [4]; at 50.0 µM 2.3% | [4]; at 100.0 µM 1% | [5]; at 1.2 µM -4% | [5]; at 3.7 µM -7% | [5]; [16] -11% | [5]; at 11.0 µM -8% | [5]; at 33.0 µM -4% | [5]; [17] -19% | [5]; at 50.0 µM -8.75%
